The values that follow come from PubChem BioAssay (NCATS).

Results filed as inconclusive are left out. Calls of active or inactive are those of the source. Unless noted, calls follow the shape of the dose curve; as a rule, active = well fitted curve in the direction sought with a large enough effect; inconclusive = small, poorly fitted or top-dose-only effect, or another doubt; inactive = no such curve, though single readings can be large; an effect the other way counts as inactive or inconclusive.

Test [1] has as its target Lysosomal acid glucosylceramidase (Homo sapiens) (UniProt P04062). The test can be described thus: Glucocerebrosidase-p2 (AID 348; in the data active = potency below about 10 µM; also: potency is read from the fitted curve at half-maximal effect). Conditions: purified GBA, blue fluorogenic substrate, 40 min. In short, it runs like this:
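Normal human glucocerebrosidase (0.2 nM) with blue fluorogenic substrate (80 uM final) in citrate/phosphate pH 5.9 with 10mM sodium taurocholate, 0.01% tween-20; 40 min RT, NaOH/glycine stop; fluorescence Ex 365/Em 440; AC50 from a titration from 0.6 nM upwards.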

In test [2] the target is Cytochrome P450 1A2 (Homo sapiens) (UniProt P05177). The test can be described thus: p450-cyp1a2 (AID 410; calls by dose curve; also: potency is read from the fitted curve at half-maximal effect). Particulars: recombinant CYP1A2, luciferin-ME demethylation, luminescence; series mostly up to 57 µM. In short, it runs like this:
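Luminescent demethylation readout: Luciferin-ME (100uM, equal to Km) turned over by 20nM CYP1A2 for 60 min at room temperature after NADPH regeneration addition, following 10 min compound preincubation. Normalization used 57 uM furafylline as full inhibition.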

Test [3] is described as follows: Stat Signaling Pathway (AID 446; active = well fitted curve in either direction with a large enough effect, not every such curve was filed as active;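 also: ME-180 cervical cancer cells given 40 pM IL-6 alongside compound; SIE-controlled beta-lactamase reporter measured as 460/530 nm FRET emission ratio; % is scaled to controls: 0 for no effect and ±100 for the full control effect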). Conditions: ME-180 SIE beta-lactamase reporter, IL-6 stimulated, 5 h; at 7.69 µM (top of the series) unless noted. In short, it runs like this: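 FRET read-out (405 nm excitation, 460/530 nm emission) of a beta-lactamase reporter under a STAT-inducible element in ME-180 cervical carcinoma cells. Cells with compound receive 40 pM IL-6 for 5 h. Values are normalised to AC90 stimulation and AC90 JAK-inhibitor controls.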

Test [4] concerns the target Glucocorticoid receptor (Homo sapiens) (UniProt P04150). In words: GR-GFP Redistribution (AID 450;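 active = compounds whose dose series gives a full or clear partial fitted curve of increased nuclear translocation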; also: potency is read from the fitted curve at half-maximal effect). Particulars: U2OS GR-GFP nuclear translocation, laser cytometry, 2 h.
Test [5] has the same target. The test can be described thus: GR-EFC Redistribution (AID 451; calls by dose curve; also: potency is read from the fitted curve at half-maximal effect). Conditions: CHO-K1 GR-EFC translocation, beta-gal luminescence, 2 h. Put shortly: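 CHO-K1 cells expressing nuclear EA and GR-ED fragments of b-gal; compounds titrated up to 46 uM final, 2 h at 37 C. GR nuclear translocation read as complemented b-gal luminescence after 1 h RT detection.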
Test [6] deals with Mitogen-activated protein kinase 10 (Mus musculus) (UniProt Q61831). The test can be described thus: JNK3 AlphaScreen Assay (AID 530; active = well fitted curve in either direction with a large enough effect, not every such curve was filed as active;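 also: kinase came from lysate of stimulated human HepG2 cells; signal reports phosphorylation of biotinylated GST-cJun 1-79 at Ser73 with 10 µM ATP; % is scaled to controls: 0 for no effect and ±100 for the full control effect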). Conditions: JNK3 lysate, c-Jun phosphorylation; series mostly up to 57.1 µM. Put shortly: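 Activity was read by AlphaScreen after JNK3-containing HepG2 lysate (cytokine pre-activated) phosphorylated biotinylated GST-cJun with 10 uM ATP at room temperature. Phospho-Ser73 cJun antibody with Protein-A acceptor beads provided detection.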

For test [7], the target named is Cytochrome P450 2C9 (Homo sapiens) (UniProt P11712). In words: qHTS Assay for Inhibitors and Substrates of Cytochrome P450 2C9 (AID 883). Also: potency is read from the fitted curve at half-maximal effect; nearly all actives have a fitted effect of over 60% in size. Conditions: recombinant CYP2C9, luciferin-H luminescence, 60 min; series mostly up to 57.1 µM. In short, it runs like this: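 Human CYP2C9 (10nM) with Luciferin-H at 100uM (its KM) in 25mM KPO4; compound preincubated 10 min at 37C, then NADPH regeneration for 60 min at 37C. Luciferin read by luminescence after detection reagent; normalized to 57uM sulphaphenazole as full inhibition.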

The target of test [8] is Cytochrome P450 3A4 (Homo sapiens) (UniProt P08684). The test can be described thus: qHTS Assay for Inhibitors and Substrates of Cytochrome P450 3A4 (AID 884). Also: potency is read from the fitted curve at half-maximal effect; nearly all actives have a fitted effect of over 50% in size. Particulars: recombinant CYP3A4, Luciferin-PPXE luminescence; series mostly up to 57.1 µM. In short, it runs like this: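 Luminescent readout of luciferin produced by CYP3A4 (20 nM) dealkylation of Luciferin-PPXE, 25 uM (its KM). NADPH-driven reaction ran 60 min at RT after 10 min compound preincubation; data scaled to 57 uM ketoconazole as 100% inhibition.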

Test [9] has the same target. In words: qHTS Assay for Activators of Cytochrome P450 3A4 (AID 885). Also: nearly all actives have a fitted effect of over 65% in size. Particulars: recombinant CYP3A4, Luciferin-PPXE luminescence, 60 min; series mostly up to 57.1 µM. In short, it runs like this: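 Luminescent readout of luciferin formed from 25 uM Luciferin-PPXE (KM level) by 20 nM CYP3A4 in 200 mM KPO4, with 60 min NADPH-driven reaction at room temperature after 10 min compound exposure. Ketoconazole (57 uM) defined 100% inhibition.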

Test [10] has as its target Cytochrome P450 2D6 (Homo sapiens) (UniProt P10635). In words: qHTS Assay for Inhibitors and Substrates of Cytochrome P450 2D6 (AID 891). Also: potency is read from the fitted curve at half-maximal effect; nearly all actives have a fitted effect of over 60% in size. Conditions: recombinant CYP2D6, luciferin-ME EGE luminescence; series mostly up to 57.1 µM. Put shortly: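 Luminescent read-out of luciferin formed by 5 nM human CYP2D6 demethylating 30 uM Luciferin-ME EGE (Km level) over 60 min at room temperature after NADPH regeneration addition. Data normalized to full inhibition by 1.43 uM quinidine.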

The target in test [11] is Cytochrome P450 2C19 (Homo sapiens) (UniProt P33261). The test can be described thus: qHTS Assay for Inhibitors and Substrates of Cytochrome P450 2C19 (AID 899). Also: potency is read from the fitted curve at half-maximal effect; nearly all actives have a fitted effect of over 60% in size. Conditions: recombinant CYP2C19, luciferin-H EGE luminescence; series mostly up to 57.1 µM. In short, it runs like this:
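5 nM human CYP2C19 with 10uM Luciferin-H EGE (at KM) in 50mM KPO4, compound preincubated 10 min at 37C, then NADPH regeneration for 60 min at 37C. Luciferin read by luminescence after detection reagent; normalized to 57uM ketoconazole as full inhibition.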

The nature of test [12]: Confirmation and Secondary Assay for Modulators of Hemoglobin Beta Chain Splicing at IVS2 654 locus (AID 910).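 Also: HeLa cells stably carrying EGFP split by mutant beta-globin IVS2-654 intron; % of control where 0% means no effect.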 Particulars: HeLa EGFP-654 splicing reporter, GFP fluorescence, 48 h; series mostly up to 38.3 µM. In short, it runs like this:
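HeLa cells stably expressing EGFP interrupted by β-globin IVS2-654 intron, seeded overnight in Opti-MEM/2% FCS, then treated 2 days at 37 °C. Restored splicing read as total peak GFP intensity per well by laser scanning cytometry (488 nm excitation, 500–520 nm emission); 500 nM antisense PNA as control.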

A short description of test [13]: Confirmation and Secondary Assay for Modulators of Hemoglobin Beta Chain Splicing at IVS2 705 locus (AID 930).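 Also: HeLa cells stably expressing the EGFP-705 splicing reporter; GFP fluorescence per well restored by corrected splicing of the IVS2-705 intron in EGFP; % of control where 0% means no effect.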 Conditions: HeLa EGFP-705 splicing reporter, GFP fluorescence, 48 h; series mostly up to 38.3 µM. Put shortly:
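HeLa IVS2-705 EGFP reporter cells, 500/well, compound 2 d at 37C; correct splicing yields fluorescent EGFP. Control: 500 nM antisense PNA. Read-out: total peak GFP intensity.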

Test [14] in a line: qHTS Assay for Lipid Storage Modulators (AID 1519; calls by dose curve). Conditions: Drosophila S3 cells, BODIPY lipid droplet/cell ratio, laser cytometry, cells loaded with oleic acid. Put shortly: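 Cells seeded at 5,000 per well were treated with compounds over a concentration series and loaded with oleic acid (400 uM, as added). Lipid droplet fluorescence (488 nm excitation, 500-530 nm channel) was read by laser-scanning cytometry and normalized to 20 uM Triacsin C.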

The target of test [15] is Calcium and integrin-binding protein 1 (Homo sapiens) (UniProt Q99828). In words: Primary qHTS for Identification of Calcium Integrin Binding Protein 1 (CIB1) Competitor (AID 1508620). Also: top concentration of the series differs between compounds; % is scaled to controls: 0 for no effect and ±100 for the full control effect. Particulars: CIB1-GST / FITC-alphaIIb peptide fluorescence polarization; series mostly up to 114 µM. In short, it runs like this: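 Fluorescence polarization competition: GST-tagged CIB1 (1 uM final) preincubated with compound 15 min at room temperature, then FITC-labelled alphaIIb peptide (100 nM final) added. After 15 min at room temperature, polarization read at Ex 480/Em 540.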

Test [16] can be described thus: Primary qHTS for small molecule stabilizers of the endoplasmic reticulum resident proteome: Secreted ER Calcium Modulated Protein (SERCaMP) assay (AID 1508630). Also: % is scaled to controls: 0 for no effect and ±100 for the full control effect. Conditions: SH-SY5Y GLuc-SERCaMP (Gaussia luciferase released on ER calcium loss) secretion, thapsigargin, luminescence; series mostly up to 38.4 µM. Put shortly: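 The SH-SY5Y reporter protocol was run at 3 concentrations up to 38.3 uM (primary) or 11 concentrations (follow-up): 16 h compound, 100 nM thapsigargin for 4 h, then extracellular luciferase luminescence.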

The nature of test [17]: AP1 Signaling Pathway (AID 357; active = well fitted curve in either direction with a large enough effect, not every such curve was filed as active; also: % is scaled to controls: 0 for no effect and ±100 for the full control effect). Conditions: ME-180 (cervical carcinoma) AP-1-bla reporter, EGF-induced, beta-lactamase ratio, 5 h; at 7.69 µM (top of the series) unless noted. In short, it runs like this: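 AP-1-bla ME-180 cells with beta-lactamase reporter under AP-1 response element, stimulated with EC50 EGF; compounds titrated, 5 hours at 37 degrees Celsius. CCF4 read at 460/530 nm ratio; positive and negative modulators judged by AC50.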

A short description of test [18]: NFAT Signaling Pathway (AID 444; active = well fitted curve in either direction with a large enough effect, not every such curve was filed as active). Particulars: Jurkat NFAT-bla M1, carbachol, beta-lactamase ratio, 5 h; at 7.69 µM (top of the series) unless noted. Put shortly:
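Jurkat cells with NFAT-driven β-lactamase reporter and co-expressed M1 receptor, stimulated with carbachol (final 1 uM, ~EC50), compound titration, 5 h at 37 °C. CCF4 loaded 1 h at RT; 460/530 nm ratio gave %activity and AC50.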

Test [19] addresses Dual specificity protein kinase CLK4 (Homo sapiens) (UniProt Q9HAZ1). The test can be described thus: qHTS Assay for Inhibitors of CDC-like Kinase 4 (Kinase-Glo Assay) (AID 1770). Also: potency is read from the fitted curve at half-maximal effect; nearly all actives have a fitted effect of over 65% in size. Conditions: recombinant Clk4, Kinase-Glo ATP depletion luminescence; series mostly up to 66.7 µM. Put shortly: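 Recombinant human Clk4 (25 nM) phosphorylated RS repeat peptide (100 uM) with 1 uM ATP in Tris pH 7.5/MgCl2/EGTA/DTT/Triton buffer for 4.5 h at room temperature. Residual ATP was quantified by Kinase-Glo luciferase luminescence.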

Test [20] has the same target. The test can be described thus: qHTS Assay for Inhibitors of CDC-like Kinase 4 (ADP-FP Assay) (AID 1795). Also: potency is read from the fitted curve at half-maximal effect; nearly all actives have a fitted effect of over 60% in size. Particulars: Transcreener ADP fluorescence polarization; series mostly up to 50 µM. In short, it runs like this: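 Recombinant human Clk4 (6.25 nM) phosphorylated RS repeat peptide (100 uM) with 1 uM ATP in Tris pH 7.5/MgCl2/EGTA/DTT/Triton buffer for one hour. ADP was quantified by Transcreener competitive fluorescence polarization against an ADP calibration curve.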

Test [21] has as its target Ubiquitin carboxyl-terminal hydrolase 1 (Homo sapiens) (UniProt O94782). The test can be described thus: Inhibitors of USP1/UAF1: Pilot qHTS (AID 504865).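 Also: rhodamine fluorescence freed from ubiquitin-rhodamine substrate followed over time; top concentration of the series differs between compounds; % is scaled to controls: 0 for no effect and ±100 for the full control effect; nearly all actives have a fitted effect of over 35% in size.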 Particulars: purified USP1/UAF1, Ub-rhodamine cleavage fluorescence; series mostly up to 54.9 µM. In short, it runs like this: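 USP1/UAF1 complex (1nM) preincubated with compound 15 min at room temperature, then Ub-Rho substrate (150nM final) added. Fluorescence read kinetically at 480/540 nm, 6 reads every 60 seconds. Buffer: 50mM HEPES pH 7.8, 0.5mM EDTA, 0.1 mg/ml BSA, 1mM TCEP, 0.01% Tween-20.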

Sequence of Cytochrome P450 3A4 (Homo sapiens) (P08684 whole entry, looked up): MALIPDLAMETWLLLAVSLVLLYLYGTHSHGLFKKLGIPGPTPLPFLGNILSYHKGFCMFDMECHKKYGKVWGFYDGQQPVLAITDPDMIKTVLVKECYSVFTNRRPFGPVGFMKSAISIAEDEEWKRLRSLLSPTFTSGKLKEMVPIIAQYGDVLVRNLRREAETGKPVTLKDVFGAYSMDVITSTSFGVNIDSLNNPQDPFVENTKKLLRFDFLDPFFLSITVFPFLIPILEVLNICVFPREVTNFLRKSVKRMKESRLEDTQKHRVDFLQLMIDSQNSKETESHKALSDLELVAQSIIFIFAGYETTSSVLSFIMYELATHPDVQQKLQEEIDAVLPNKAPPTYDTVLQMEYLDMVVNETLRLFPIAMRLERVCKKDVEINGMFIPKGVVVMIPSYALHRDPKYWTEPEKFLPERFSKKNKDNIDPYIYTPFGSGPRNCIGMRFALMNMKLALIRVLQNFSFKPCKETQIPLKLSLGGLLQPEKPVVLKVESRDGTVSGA
Sequence of Glucocorticoid receptor (Homo sapiens) (P04150 whole entry, looked up, the tested form may be a part): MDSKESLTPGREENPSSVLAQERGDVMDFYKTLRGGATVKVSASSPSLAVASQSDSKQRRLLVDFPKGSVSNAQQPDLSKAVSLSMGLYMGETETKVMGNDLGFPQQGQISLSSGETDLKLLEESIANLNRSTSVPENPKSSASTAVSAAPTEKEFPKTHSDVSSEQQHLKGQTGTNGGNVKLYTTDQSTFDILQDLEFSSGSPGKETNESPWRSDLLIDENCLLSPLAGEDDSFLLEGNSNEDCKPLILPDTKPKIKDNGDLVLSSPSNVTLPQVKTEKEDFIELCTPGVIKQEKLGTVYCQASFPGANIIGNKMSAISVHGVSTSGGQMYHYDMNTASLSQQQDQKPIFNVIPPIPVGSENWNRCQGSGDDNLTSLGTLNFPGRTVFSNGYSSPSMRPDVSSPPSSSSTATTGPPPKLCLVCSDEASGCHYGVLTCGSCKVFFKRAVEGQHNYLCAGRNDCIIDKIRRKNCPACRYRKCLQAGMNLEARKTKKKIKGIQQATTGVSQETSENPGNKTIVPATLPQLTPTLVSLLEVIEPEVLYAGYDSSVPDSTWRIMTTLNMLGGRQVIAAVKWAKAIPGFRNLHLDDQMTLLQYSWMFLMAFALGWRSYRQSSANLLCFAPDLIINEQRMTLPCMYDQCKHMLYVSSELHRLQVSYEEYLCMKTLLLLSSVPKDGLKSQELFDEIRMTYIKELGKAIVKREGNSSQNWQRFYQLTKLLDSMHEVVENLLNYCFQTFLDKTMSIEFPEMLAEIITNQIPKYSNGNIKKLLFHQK
Sequence of Calcium and integrin-binding protein 1 (Homo sapiens) (Q99828 whole entry, looked up): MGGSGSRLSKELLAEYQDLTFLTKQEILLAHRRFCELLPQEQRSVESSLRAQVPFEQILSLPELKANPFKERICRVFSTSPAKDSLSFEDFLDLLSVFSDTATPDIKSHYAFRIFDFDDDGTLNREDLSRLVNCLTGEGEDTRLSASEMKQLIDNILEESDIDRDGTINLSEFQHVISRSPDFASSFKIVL
Sequence of Dual specificity protein kinase CLK4 (Homo sapiens) (Q9HAZ1 whole entry, looked up): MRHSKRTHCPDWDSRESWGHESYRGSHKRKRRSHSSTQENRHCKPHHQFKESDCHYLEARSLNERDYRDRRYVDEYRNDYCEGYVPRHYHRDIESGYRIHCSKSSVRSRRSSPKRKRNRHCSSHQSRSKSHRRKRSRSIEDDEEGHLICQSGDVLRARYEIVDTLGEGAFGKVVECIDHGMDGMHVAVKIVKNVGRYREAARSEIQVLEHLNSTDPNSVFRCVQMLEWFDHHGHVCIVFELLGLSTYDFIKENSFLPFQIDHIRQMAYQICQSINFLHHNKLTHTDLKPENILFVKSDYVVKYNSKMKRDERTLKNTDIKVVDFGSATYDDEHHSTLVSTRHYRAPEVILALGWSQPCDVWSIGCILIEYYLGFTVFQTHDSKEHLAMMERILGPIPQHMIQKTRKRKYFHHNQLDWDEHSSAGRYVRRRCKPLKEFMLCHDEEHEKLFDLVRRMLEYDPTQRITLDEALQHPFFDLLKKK
Sequence of Cytochrome P450 2D6 (Homo sapiens) (P10635 whole entry, looked up): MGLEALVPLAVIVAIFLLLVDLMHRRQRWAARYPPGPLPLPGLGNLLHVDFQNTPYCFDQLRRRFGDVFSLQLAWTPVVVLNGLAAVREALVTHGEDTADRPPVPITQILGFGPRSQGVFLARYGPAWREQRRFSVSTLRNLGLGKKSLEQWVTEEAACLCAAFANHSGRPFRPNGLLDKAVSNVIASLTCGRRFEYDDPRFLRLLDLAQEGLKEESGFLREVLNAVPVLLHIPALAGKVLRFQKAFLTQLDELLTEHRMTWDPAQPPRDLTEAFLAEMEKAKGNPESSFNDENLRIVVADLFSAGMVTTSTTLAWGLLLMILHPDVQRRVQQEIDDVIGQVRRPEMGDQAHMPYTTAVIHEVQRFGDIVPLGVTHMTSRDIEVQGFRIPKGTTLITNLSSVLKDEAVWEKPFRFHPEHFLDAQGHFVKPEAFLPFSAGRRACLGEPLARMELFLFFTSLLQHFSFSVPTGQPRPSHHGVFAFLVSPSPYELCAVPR
Sequence of Cytochrome P450 1A2 (Homo sapiens) (P05177 whole entry, looked up): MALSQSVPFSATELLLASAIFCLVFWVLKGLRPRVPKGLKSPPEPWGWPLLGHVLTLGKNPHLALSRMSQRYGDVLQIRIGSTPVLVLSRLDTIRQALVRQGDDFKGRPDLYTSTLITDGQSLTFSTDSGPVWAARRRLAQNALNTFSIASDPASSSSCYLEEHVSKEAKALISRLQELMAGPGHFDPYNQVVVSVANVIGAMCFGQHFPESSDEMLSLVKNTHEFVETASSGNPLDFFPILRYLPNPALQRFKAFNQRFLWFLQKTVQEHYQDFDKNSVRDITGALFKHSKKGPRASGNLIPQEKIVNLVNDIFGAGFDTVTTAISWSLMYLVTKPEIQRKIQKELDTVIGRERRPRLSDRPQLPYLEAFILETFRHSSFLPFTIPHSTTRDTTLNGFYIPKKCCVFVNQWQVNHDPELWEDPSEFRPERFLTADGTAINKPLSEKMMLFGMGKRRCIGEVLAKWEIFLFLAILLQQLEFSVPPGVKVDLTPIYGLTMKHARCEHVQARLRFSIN
Sequence of Lysosomal acid glucosylceramidase (Homo sapiens) (P04062 whole entry, looked up): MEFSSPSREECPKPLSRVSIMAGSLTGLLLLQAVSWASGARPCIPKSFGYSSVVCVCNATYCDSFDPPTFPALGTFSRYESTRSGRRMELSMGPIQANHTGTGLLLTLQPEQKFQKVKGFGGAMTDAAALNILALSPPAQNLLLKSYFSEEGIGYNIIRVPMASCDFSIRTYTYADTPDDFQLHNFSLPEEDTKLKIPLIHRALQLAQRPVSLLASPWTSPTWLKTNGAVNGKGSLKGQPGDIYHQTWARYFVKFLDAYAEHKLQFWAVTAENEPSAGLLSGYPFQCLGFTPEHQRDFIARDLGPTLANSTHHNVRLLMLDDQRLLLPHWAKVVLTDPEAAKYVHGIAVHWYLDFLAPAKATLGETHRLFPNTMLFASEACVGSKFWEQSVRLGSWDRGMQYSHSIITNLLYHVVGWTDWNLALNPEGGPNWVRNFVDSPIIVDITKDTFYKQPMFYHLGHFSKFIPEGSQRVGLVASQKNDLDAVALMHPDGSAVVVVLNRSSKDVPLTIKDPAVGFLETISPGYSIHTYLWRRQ
Sequence of Cytochrome P450 2C9 (Homo sapiens) (P11712 whole entry, looked up): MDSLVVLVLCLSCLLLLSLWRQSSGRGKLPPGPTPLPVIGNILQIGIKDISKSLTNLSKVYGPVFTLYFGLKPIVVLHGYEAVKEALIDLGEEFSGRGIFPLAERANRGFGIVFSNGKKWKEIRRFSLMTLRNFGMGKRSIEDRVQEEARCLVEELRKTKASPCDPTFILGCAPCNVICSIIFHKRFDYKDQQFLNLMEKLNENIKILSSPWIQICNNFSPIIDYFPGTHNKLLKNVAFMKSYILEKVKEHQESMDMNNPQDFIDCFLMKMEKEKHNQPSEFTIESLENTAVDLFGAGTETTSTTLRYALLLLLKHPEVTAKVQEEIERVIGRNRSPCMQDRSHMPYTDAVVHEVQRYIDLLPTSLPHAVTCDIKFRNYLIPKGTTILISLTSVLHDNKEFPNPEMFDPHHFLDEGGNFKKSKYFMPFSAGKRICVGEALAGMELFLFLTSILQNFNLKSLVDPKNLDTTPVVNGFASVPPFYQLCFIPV
Sequence of Cytochrome P450 2C19 (Homo sapiens) (P33261 whole entry, looked up): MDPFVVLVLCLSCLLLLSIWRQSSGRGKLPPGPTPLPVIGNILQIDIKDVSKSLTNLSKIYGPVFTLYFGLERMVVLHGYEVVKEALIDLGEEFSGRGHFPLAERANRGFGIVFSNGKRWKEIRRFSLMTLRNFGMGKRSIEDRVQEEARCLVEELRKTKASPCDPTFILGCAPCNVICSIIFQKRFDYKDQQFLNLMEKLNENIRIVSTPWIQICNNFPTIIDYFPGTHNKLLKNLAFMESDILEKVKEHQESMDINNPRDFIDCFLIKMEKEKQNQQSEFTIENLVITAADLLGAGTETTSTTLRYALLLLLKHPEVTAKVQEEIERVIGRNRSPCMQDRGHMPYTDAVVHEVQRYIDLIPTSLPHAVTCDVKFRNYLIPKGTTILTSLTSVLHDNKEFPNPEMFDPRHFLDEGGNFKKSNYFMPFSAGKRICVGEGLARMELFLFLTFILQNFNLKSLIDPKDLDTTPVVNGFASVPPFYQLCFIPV

In the case of `Cc1cccc(CNc2ncnc3ccc(-c4ccc5c(c4)OCO5)cc23)c1`, the Potency in test [1] was > 11.4 µM (inactive); in [2], 0.501 µM (active); in test [4] it was > 46 µM (inactive); in test [5] it was > 46 µM (inactive); in [7] it was 0.316 µM (active); in [8] it was 2 µM (active). For the same compound, the Potency in test [10] was 0.501 µM (active); in test [11], 5.01 µM (active). Also, the activity, negative = inhibition in test [3] is -13.6% (inactive). In addition, the result in test [6], in [12] and in test [13] was inactive. The Potency result in test [9], in test [15] and in test [16] was “inactive” throughout. Moreover, the activity change, negative = inhibition in test [14] (at 57.5 µM (top of the series)) was 5.85% (inactive). In addition, the max response in test [14] (measured here: cell count channel max response) is -5.17%; in test [14] (measured here: lipid channel max response), -0.18%.
As for `CC(=O)Nc1sc2c(c1-c1ccc3c(c1)OCCCO3)CCNC2`, the Potency entry in test [15] is “inactive”.
Same read-out and setting: in the case of `O=c1c2ccccc2nc2sc(Nc3ccc(Br)cc3)nn12` it was “inactive”.
On to `Clc1ccccc1-c1ccc2ncnc(NCc3cccnc3)c2c1`, for which the Potency in test [1] was > 11.4 µM (inactive); in test [2], 0.158 µM (active); in [4] it was > 46 µM (inactive); in test [5], > 46 µM (inactive); in [8], 2 µM (active); in test [10], 6.31 µM (active). Moreover, the Potency in [19] and in test [20] was 10 µM (active) each time. Also, the activity change, negative = inhibition is 2.12% (inactive) in [17] and 13.8% (inactive) in test [18]. The activity, negative = inhibition in test [3] is -5.2% (inactive). In addition, the result in [6] was inactive. The Potency entry in test [9], in test [21], in test [15] and in [16] was “inactive” throughout.
